Measured values taken from PubChem BioAssay (Tox21).
Unmarked numbers belong to inactive results. Results filed as inconclusive are left out. A call without a number means that no potency is given here. Active and inactive are the calls of the source. Unless noted, the call rests on the fitted dose curve; in most records, active means well fitted curve in the direction sought with a large enough effect in the repeat runs; inconclusive means weak or mixed curves; inactive means no such curve, though single readings can be large; an effect the other way counts as inactive or inconclusive.

Columns and labels:
[1] = qHTS assay to identify small molecule antagonists of the TGF-beta/Smad signaling pathway - cell viability counter screen (AID 1346824); further: nearly all actives have a fitted effect of over 50% in size
In short: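 SBE-bla HEK 293T cells were plated overnight at 37 C, then given compounds in DMSO plus TGF-beta1 (added as 0.25 ng/mL solution) for 5 hr. After the bla read, CellTiter-Glo was added to the same wells and luminescence read after 30 min at room temperature.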

[2] = qHTS assay to identify small molecule agonists of the TGF-beta/Smad signaling pathway - cell viability counter screen (AID 1346829); further: top concentration of the series differs between compounds; nearly all actives have a fitted effect of over 45% in size
In short: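 Same-well cytotoxicity: CellTiter-Glo added after the 2 hr room-temperature beta-lactamase substrate step, luminescence measured 30 min later; cells had 5 hr of compound at 37 C.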

[3] = qHTS assay to identify small molecule agonists of the TGF-beta/Smad signaling pathway (AID 1346859; active means well fitted activation curve with a large enough effect in the signal ratio in the repeat runs, not every such curve was filed as active; the % refers to the signal ratio; further: series mostly up to about 77 µM)
In short: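 Each well held 4,000 SBE-bla HEK 293T cells incubated overnight before compound addition; 5 hr later the cleavable FRET substrate went on for 2 hr at room temperature, and fluorescence was read at two emissions.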

[4] = Human pregnane X receptor (PXR) small molecule agonists, qHTS cell viability counter screen (AID 1346977); further: nearly all actives have a fitted effect of over 50% in size
In short: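 Tox21 qHTS format; PXR-Luc HepG2, 2,000/well, charcoal-stripped FBS 5%. Cpd exposure 24hr. Read: CellTiter-Fluor fluorescence, multiplexed with luciferase.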

[5] = Caspase-3/7 induction in HepG2 cells by small molecules, qHTS assay (AID 1346978); further: nearly all actives have a fitted effect of over 15% in size
In short: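 Wild-type HepG2 cells (2,000/well) were settled 5 h at 37 C, 5% CO2, then exposed to compounds in DMSO for 17 h. Caspase-3/7 activity was read by luminescence 30 min after adding Caspase-Glo 3/7 reagent at room temperature.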

[6] = Caspase-3/7 induction in CHO-K1 cells by small molecules, qHTS cell viability counter screen (AID 1346979); further: nearly all actives have a fitted effect of over 35% in size
In short: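 CellTiter-Fluor viability check, qHTS format: wild-type CHO-K1, 16hr compound treatment, 1hr reagent incubation, fluorescence read.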

[7] = Caspase-3/7 induction in CHO-K1 cells by small molecules, qHTS assay (AID 1346980); further: nearly all actives have a fitted effect of over 15% in size
In short: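 Wild-type cells were seeded at 1,500 per well and settled 5 hr at 37 C, 5% CO2, then exposed to DMSO-dissolved compounds for 17 hr. Caspase-Glo 3/7 reagent was added, and luminescence was read after 30min at room temperature.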

[8] = Caspase-3/7 induction in HepG2 cells by small molecules, qHTS cell viability counter screen (AID 1346981); further: series mostly up to about 92 µM; nearly all actives have a fitted effect of over 30% in size
In short: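 CellTiter-Fluor fluorescence measured viability in the same wells used for Caspase-Glo 3/7. HepG2 (wild type) at 2,000 cells/well were pre-incubated 5 hr, dosed, and given reagent at 16 hr, with 1 hr further at 37C.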

[9] = biological target: Nuclear receptor subfamily 1 group I member 2 (Homo sapiens) (UniProt O75469); assay: Human pregnane X receptor (PXR) small molecule agonists, qHTS assay (AID 1346982); further: nearly all actives have a fitted effect of over 35% in size; further: potency means the concentration at half of the fitted maximal effect
In short: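 Agonist mode: luminescence from ONE-Glo after 24 h compound exposure at 37C in HepG2 cells carrying hPXR-responsive CYP3A4 luciferase, plated in charcoal-stripped serum medium 5 h beforehand.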

[10] = biological target: Cytochrome P450 2D6 (Homo sapiens) (UniProt P10635); assay: Cytochrome P450 Family 2 Subfamily D Member 6 (CYP2D6) small molecule antagonists: luciferase reporter qHTS assay (AID 1671196); further: nearly all actives have a fitted effect of over 50% in size; further: potency means the concentration at half of the fitted maximal effect; on activity change, negative = inhibition: series mostly up to about 120 µM
In short: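 CYP2D6 activity was followed as luminescence from its luciferin product after a 1 h NADPH-driven reaction at room temperature. Enzyme-substrate mix and compound were pre-incubated for 10 min, and the signal was read 20 min after adding detection reagent.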

[11] = biological target: Cytochrome P450 2C19 (Homo sapiens) (UniProt P33261); assay: Cytochrome P450 Family 2 Subfamily C Member 19 (CYP2C19) small molecule antagonists: luciferase reporter qHTS assay (AID 1671197); further: nearly all actives have a fitted effect of over 65% in size; further: potency means the concentration at half of the fitted maximal effect; on activity change, negative = inhibition: series mostly up to about 120 µM
In short: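 Quantitative high-throughput screen of the Tox21 library using CYP2C19 with proluciferin substrate. Reaction: NADPH regeneration, 37C, 1 h, after 10 min compound preincubation at room temperature. Readout: luminescence.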

[12] = biological target: Cytochrome P450 2C9 (Homo sapiens) (UniProt P11712); assay: Cytochrome P450 Family 2 Subfamily C Member 9 (CYP2C9) small molecule antagonists: luciferase reporter qHTS assay (AID 1671198); further: nearly all actives have a fitted effect of over 50% in size; further: potency means the concentration at half of the fitted maximal effect; on activity change, negative = inhibition: series mostly up to about 120 µM
In short: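 CYP2C9 activity was measured with a P450-Glo proluciferin substrate. Enzyme–substrate mix was held with compound for 10 min at room temperature, then NADPH regeneration solution was added for 1 h at 37C. Luciferin product was read as luminescence.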

[13] = biological target: Voltage-gated inwardly rectifying potassium channel KCNH2 (Homo sapiens) (UniProt Q12809); assay: Human Ether-a-go-go-Related Gene (hERG) channel small molecule antagonists: fluorescence cell-based qHTS assay (AID 1671200)
In short: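 Kinetic two-minute fluorescence traces, sampled at 1 s, were collected following thallium stimulus of U2OS cells (1000 per well) that had been cultured overnight at 37 C and loaded with FluxOR II.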

[14] = biological target: Cytochrome P450 3A4 (Homo sapiens) (UniProt P08684); assay: Cytochrome P450 Family 3 Subfamily A Member 4 (CYP3A4) small molecule antagonists: luciferase reporter qHTS assay (AID 1671201); further: nearly all actives have a fitted effect of over 50% in size; further: potency means the concentration at half of the fitted maximal effect; on activity change, negative = inhibition: series mostly up to about 120 µM
In short: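 Proluciferin-to-luciferin conversion by CYP3A4, NADPH-regenerated, 1 h RT; luminescence read as RLU. Ketoconazole as control.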

[15] = biological target: Thyrotropin-releasing hormone receptor (Homo sapiens) (UniProt P34981); assay: qHTS assay to identify small molecule antagonists of the thyrotropin-releasing hormone receptor (TRHR) signaling pathway (AID 1346877; active means well fitted inhibition curve with a large enough effect in the repeat runs, not every such curve was filed as active; further: series mostly up to about 51 µM)
In short: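 Antagonist mode: after a 5 min room-temperature compound exposure, cells were stimulated with 1 nM (final) TRH. Dye-loaded TRHR-HEK293 cells were used, and calcium-dependent fluorescence was followed for 3 min, with 15-point titrations run in triplicate.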

[16] = biological target: Thyrotropin-releasing hormone receptor (Homo sapiens) (UniProt P34981); assay: qHTS assay to identify small molecule agonists of the thyrotropin-releasing hormone receptor (TRHR) signaling pathway (AID 1346891; calls by dose curve; further: series mostly up to about 58 µM)
In short: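 Screening of agonists relied on calcium signalling in HEK293 cells expressing human TRHR: dye loading 2 h at 37 °C preceded compound addition and a 3-min fluorescence time course.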

[17] = biological target: Nuclear receptor subfamily 1 group I member 2 (Rattus norvegicus) (UniProt Q9R1A7); assay: Rat pregnane X receptor (rPXR) activation by small molecules, qHTS assay (AID 1346983); details: rPXR luciferase reporter cells, One-Glo luminescence, 24 h; active compounds read high; further: nearly all actives have a fitted effect of over 20% in size
In short: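 Cell-based rPXR luciferase reporter assay, 2,000 cells per well, rested 5hr at 37 C before compound addition in DMSO, then 24 hr at 37 C. One-Glo reagent was added and luminescence read after 30 min at room temperature.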

[18] = biological target: Nuclear receptor subfamily 1 group I member 2 (Homo sapiens) (UniProt O75469); assay: CYP3A4 induction through human pregnane X receptor (PXR) by small molecules, qHTS assay (AID 1346984); further: nearly all actives have a fitted effect of over 40% in size
In short: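 Read-out is luminescence after One-Glo addition, following a 3 hr, 37C incubation with Luciferin-IPA CYP3A4 substrate (3uM final). Before that, compounds were on DPX-2 cells (HepG2 co-transfected with PXR element plus CYP3A4-promoter luciferase) for 24 hr at 37C.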

[19] = biological target: Cytochrome P450 1A2 (Homo sapiens) (UniProt P05177); assay: Cytochrome P450 Family 1 Subfamily A Member 2 (CYP1A2) small molecule antagonists: luciferase reporter qHTS assay (AID 1671199); further: nearly all actives have a fitted effect of over 50% in size; further: potency means the concentration at half of the fitted maximal effect; on activity change, negative = inhibition: series mostly up to about 120 µM
In short: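 Luminescence from luciferin formed by CYP1A2 from a proluciferin substrate, read 20 min after detection reagent. Compound was pre-incubated 10 min with enzyme-substrate, and reaction started with NADPH regeneration solution for 1 h at room temperature; furafylline control.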

Nuclear receptor subfamily 1 group I member 2 (Homo sapiens), sequence (O75469 whole entry, looked up): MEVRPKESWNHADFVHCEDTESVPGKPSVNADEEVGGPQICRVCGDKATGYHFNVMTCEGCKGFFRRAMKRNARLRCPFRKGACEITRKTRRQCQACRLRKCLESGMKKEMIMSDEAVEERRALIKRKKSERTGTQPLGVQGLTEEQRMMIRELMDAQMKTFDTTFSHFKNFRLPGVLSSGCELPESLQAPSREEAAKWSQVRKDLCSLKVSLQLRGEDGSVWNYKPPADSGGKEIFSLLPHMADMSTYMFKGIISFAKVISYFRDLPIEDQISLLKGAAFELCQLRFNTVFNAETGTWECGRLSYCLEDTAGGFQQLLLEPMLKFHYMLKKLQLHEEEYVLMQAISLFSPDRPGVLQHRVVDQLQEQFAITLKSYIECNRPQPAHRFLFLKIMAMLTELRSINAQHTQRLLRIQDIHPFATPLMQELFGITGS
Cytochrome P450 3A4 (Homo sapiens), sequence (P08684 whole entry, looked up): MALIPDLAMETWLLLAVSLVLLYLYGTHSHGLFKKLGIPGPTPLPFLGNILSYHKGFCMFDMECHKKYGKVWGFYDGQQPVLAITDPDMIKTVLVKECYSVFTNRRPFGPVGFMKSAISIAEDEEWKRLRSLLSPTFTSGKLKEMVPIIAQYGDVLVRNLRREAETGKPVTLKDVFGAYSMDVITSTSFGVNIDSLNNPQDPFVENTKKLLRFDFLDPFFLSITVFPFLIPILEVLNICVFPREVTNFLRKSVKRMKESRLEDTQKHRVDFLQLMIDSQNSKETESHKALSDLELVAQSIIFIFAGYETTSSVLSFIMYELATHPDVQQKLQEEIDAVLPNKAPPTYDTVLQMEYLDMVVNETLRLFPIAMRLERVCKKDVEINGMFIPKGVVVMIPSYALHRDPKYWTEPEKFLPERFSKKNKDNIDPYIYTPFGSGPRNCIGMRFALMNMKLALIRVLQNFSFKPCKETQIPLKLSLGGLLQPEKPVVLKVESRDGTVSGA
Thyrotropin-releasing hormone receptor (Homo sapiens), sequence (P34981 whole entry, looked up): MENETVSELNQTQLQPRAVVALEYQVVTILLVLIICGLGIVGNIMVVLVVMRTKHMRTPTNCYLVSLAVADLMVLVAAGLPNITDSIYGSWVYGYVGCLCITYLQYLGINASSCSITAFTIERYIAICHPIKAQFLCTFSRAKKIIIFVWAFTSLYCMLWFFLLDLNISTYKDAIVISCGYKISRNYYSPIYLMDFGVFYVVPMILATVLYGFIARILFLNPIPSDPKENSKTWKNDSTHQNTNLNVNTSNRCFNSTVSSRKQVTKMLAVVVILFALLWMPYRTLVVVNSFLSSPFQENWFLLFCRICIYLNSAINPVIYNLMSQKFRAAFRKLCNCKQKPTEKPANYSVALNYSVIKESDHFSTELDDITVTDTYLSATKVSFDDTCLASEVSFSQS
Voltage-gated inwardly rectifying potassium channel KCNH2 (Homo sapiens), sequence (Q12809 whole entry, looked up): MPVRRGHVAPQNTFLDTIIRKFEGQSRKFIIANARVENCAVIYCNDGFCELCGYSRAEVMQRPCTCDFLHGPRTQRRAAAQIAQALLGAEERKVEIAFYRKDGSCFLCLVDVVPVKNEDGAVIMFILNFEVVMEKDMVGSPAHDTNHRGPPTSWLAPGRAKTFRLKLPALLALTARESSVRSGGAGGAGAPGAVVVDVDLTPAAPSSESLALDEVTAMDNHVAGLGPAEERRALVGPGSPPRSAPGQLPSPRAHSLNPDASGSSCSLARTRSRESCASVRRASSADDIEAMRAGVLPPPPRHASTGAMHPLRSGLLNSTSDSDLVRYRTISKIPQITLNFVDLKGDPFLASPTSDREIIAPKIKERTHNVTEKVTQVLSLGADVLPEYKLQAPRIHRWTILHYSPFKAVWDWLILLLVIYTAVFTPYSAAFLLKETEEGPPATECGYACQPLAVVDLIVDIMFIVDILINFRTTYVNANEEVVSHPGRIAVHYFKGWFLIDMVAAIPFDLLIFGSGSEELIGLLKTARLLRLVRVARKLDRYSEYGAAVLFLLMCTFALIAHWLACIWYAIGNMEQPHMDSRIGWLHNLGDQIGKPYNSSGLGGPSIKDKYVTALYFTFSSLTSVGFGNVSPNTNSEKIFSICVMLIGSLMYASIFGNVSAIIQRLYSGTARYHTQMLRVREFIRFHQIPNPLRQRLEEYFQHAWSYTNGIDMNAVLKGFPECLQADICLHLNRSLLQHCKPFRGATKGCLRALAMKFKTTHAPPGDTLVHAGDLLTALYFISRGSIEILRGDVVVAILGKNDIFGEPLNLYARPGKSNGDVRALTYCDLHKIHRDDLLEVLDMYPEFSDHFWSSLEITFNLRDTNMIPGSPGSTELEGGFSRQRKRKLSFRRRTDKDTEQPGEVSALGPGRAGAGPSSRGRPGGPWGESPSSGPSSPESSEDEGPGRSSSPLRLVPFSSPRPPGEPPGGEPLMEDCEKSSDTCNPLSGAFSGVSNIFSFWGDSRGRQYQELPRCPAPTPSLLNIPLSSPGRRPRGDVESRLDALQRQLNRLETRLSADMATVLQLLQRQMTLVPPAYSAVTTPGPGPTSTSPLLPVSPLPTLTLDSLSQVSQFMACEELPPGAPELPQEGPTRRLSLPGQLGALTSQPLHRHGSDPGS
Cytochrome P450 1A2 (Homo sapiens), sequence (P05177 whole entry, looked up): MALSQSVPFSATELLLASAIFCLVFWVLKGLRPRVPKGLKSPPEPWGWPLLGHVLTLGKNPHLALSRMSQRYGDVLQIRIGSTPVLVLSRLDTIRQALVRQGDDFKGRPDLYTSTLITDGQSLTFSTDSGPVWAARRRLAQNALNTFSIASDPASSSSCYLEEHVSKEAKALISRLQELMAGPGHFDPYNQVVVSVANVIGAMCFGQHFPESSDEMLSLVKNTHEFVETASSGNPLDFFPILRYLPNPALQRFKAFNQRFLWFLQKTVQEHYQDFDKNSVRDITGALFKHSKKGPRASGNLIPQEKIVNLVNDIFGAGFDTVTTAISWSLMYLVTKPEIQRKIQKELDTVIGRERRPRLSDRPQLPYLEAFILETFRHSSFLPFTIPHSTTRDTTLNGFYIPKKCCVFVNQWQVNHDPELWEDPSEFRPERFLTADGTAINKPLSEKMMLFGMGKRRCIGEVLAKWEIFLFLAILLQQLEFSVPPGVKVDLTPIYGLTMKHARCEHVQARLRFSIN
Cytochrome P450 2C9 (Homo sapiens), sequence (P11712 whole entry, looked up): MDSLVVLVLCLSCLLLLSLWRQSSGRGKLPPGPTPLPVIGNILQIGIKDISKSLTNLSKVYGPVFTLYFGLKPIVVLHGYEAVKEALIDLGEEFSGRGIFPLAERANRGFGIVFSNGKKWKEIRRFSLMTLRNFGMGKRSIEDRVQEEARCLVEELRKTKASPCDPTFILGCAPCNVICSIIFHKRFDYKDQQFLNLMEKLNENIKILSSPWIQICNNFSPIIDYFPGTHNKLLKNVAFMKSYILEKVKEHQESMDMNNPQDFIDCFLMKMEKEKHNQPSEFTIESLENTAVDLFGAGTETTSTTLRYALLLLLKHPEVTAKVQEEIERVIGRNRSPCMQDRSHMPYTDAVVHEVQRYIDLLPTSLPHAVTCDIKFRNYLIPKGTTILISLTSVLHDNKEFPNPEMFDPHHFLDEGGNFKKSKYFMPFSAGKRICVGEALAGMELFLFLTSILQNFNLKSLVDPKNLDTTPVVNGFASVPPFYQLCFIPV
Cytochrome P450 2C19 (Homo sapiens), sequence (P33261 whole entry, looked up): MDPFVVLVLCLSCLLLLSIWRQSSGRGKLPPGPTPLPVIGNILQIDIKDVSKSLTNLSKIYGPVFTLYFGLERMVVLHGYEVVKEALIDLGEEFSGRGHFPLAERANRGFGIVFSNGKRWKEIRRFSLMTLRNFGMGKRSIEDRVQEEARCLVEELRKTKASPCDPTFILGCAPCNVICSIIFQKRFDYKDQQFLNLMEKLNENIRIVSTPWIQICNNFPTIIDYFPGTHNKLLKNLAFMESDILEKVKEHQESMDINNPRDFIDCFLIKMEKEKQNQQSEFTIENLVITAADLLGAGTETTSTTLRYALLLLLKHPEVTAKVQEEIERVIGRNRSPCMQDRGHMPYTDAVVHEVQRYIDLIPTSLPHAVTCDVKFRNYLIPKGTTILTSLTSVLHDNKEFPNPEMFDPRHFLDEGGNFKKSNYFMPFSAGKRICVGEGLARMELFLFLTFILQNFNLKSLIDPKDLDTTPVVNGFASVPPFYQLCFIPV
Cytochrome P450 2D6 (Homo sapiens), sequence (P10635 whole entry, looked up): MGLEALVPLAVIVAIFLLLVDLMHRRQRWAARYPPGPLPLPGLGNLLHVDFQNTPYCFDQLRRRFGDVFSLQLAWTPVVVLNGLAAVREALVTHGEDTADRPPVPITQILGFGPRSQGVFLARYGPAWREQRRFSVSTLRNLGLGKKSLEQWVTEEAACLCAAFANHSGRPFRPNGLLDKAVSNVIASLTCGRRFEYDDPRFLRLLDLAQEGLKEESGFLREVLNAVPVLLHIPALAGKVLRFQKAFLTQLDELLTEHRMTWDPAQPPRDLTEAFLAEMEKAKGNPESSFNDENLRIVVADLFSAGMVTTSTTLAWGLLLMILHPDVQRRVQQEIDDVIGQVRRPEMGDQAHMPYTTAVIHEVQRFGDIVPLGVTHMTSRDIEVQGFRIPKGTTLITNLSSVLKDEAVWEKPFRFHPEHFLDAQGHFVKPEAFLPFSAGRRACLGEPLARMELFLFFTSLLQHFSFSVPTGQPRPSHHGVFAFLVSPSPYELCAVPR
Nuclear receptor subfamily 1 group I member 2 (Rattus norvegicus), sequence (Q9R1A7 whole entry, looked up): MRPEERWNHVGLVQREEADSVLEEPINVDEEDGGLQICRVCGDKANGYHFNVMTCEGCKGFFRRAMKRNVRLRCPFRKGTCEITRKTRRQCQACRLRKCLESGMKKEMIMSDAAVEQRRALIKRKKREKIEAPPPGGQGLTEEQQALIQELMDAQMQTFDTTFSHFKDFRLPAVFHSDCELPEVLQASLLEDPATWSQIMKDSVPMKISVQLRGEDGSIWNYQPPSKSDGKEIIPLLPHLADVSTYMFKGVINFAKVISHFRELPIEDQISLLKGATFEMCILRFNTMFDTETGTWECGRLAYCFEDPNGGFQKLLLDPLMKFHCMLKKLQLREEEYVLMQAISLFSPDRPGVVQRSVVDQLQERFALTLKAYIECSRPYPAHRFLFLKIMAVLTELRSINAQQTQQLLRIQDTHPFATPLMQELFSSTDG

With `CCOCCOCC` the outcome [1] was “inactive”, the outcome [2] was “inactive” and the outcome [3] was “inactive”. For the same compound, the outcome [4] was “inactive”, the outcome [5] was “inactive” and the Potency [6] was “inactive”. The outcome [7] was “inactive”, the outcome [8] was “inactive” and the Potency [9] was “inactive”. For the same compound, the Potency [10] was “inactive”, the Potency [11] was “inactive” and the Potency [12] was “inactive”. For the same compound, the Potency [13] was “inactive” and the Potency [14] was “inactive”.
For `N[C@@H](CSCCCO)C(=O)O`, the viability change, negative = cytotoxic [1] was -0.153% [at 15.8 µM], the activity change, negative = cytotoxicity [2] was 6.47% [at 15.8 µM] and the activity, negative = inhibition [15] was -0.484% [at 10.5 µM]. For the same compound, the activation [16] was -0.038% [at 11.8 µM], the activity change, negative = cytotoxicity [4] was 9.45% [at 19 µM] and the caspase activation [5] was -0.396% [at 19 µM]. It also gave an activity change, negative = cytotoxicity [6] of 1.3% [at 19 µM], a caspase-3/7 activation [7] of 0.125% [at 19 µM] and an activity change, negative = cytotoxicity [8] of -2.1% [at 19 µM]. For the same compound, the activation [9] was -4.99% [at 19 µM], the max activation [17] was -2.52% and the Potency [18] was “inactive”. The activity change, negative = inhibition [10] was -4.36% [at 23.6 µM], the activity change, negative = inhibition [11] was 3.16% [at 23.6 µM] and the activity change, negative = inhibition [12] was 4.77% [at 23.6 µM]. It also gave an activity change, negative = inhibition [19] of 12.2% [at 23.6 µM], an activity change, negative = inhibition [13] of 17.6% [at 15.8 µM] and an activity change, negative = inhibition [14] of 15.6% [at 23.6 µM].
For `O=Cc1ccccc1Cl`, the outcome [1] was “inactive”, the outcome [2] was “inactive” and the outcome [3] was “inactive”. For the same compound, the outcome [4] was “inactive”, the Potency [6] was “inactive” and the outcome [7] was “inactive”. For the same compound, the outcome [8] was “inactive”, the Potency [9] was “inactive” and the Potency [11] was “inactive”. For the same compound, the Potency [12] was “inactive”, the Potency [19] was “inactive” and the Potency [14] was “inactive”.
For `NCC1(Cc2noc(=O)[nH]2)CCCCC1`, the outcome [1] was “inactive”, the outcome [2] was “inactive” and the outcome [3] was “inactive”. For the same compound, the outcome [4] was “inactive”, the outcome [5] was “inactive” and the Potency [6] was “inactive”. The outcome [7] was “inactive”, the outcome [8] was “inactive” and the Potency [9] was “inactive”. For the same compound, the Potency [10] was “inactive” and the Potency [14] was “inactive”.
For `Cc1ccc(N)cc1S(=O)(=O)O`, the outcome [1] was “inactive”, the outcome [2] was “inactive” and the outcome [3] was “inactive”. For the same compound, the outcome [4] was “inactive”, the Potency [6] was “inactive” and the outcome [7] was “inactive”. The outcome [8] was “inactive”, the Potency [9] was 61.1 µM (active) and the Potency [11] was 79.6 µM (active). The Potency [12] was 63.3 µM (active), the Potency [13] was “inactive” and the Potency [14] was “inactive”.
In the case of `CC/C(C)=N\O[Si](C)(O/N=C(\C)CC)O/N=C(\C)CC`, the outcome [1] is reported as “inactive”, the outcome [2] is reported as “inactive” and the outcome [3] is reported as “inactive”. For the same compound, the outcome [4] was “inactive”, the Potency [6] was “inactive” and the outcome [7] was “inactive”. The Potency [9] was “inactive”, the Potency [10] was 32.1 µM (active) and the Potency [11] was 22.8 µM (active). The Potency [19] was 40.5 µM (active), the Potency [13] was “inactive” and the Potency [14] was 12.8 µM (active).
In the case of `CC(C)C[C@@H]1[C@H](c2ccccc2)OC(=O)N1CCCN1CCCCCC1`, the outcome [1] is reported as “inactive”, the outcome [2] is reported as “inactive” and the outcome [3] is reported as “inactive”. The outcome [16] was “inactive”, the outcome [5] was “inactive” and the Potency [6] was “inactive”. The outcome [7] was “inactive”, the outcome [8] was “inactive” and the Potency [10] was 0.436 µM (active). For the same compound, the Potency [11] was 2.75 µM (active), the Potency [19] was “inactive” and the Potency [13] was “inactive”.
